Hits are enriched below; roughly 4.7% of the tested compounds scored in any of these assays.
TRHR PAM = TRH receptor (human) allosteric enhancement. P34981. TRHR cells, fluo-8 calcium fluorescence, EC20 TRH enhancement. enhancement, % at 2 µM. 360,000 tested, 0.66% active. AID 493056; in the data active means enhancement above about 30%; further: 0% is about no effect
Target sequence (P34981 whole entry, looked up): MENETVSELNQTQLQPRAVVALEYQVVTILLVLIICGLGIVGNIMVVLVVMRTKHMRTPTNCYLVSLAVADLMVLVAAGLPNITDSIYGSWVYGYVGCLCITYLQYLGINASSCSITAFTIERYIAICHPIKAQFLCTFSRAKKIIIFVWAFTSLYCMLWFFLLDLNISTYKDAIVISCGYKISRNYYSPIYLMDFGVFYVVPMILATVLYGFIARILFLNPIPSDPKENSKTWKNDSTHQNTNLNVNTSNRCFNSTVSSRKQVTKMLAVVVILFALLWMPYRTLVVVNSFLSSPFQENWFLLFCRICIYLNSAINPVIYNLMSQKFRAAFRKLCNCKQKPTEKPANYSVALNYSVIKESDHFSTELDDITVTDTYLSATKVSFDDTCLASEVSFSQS
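TRHR-expressing cells loaded with fluo-8 calcium dye were read kinetically (ex 480/em 530) during compound addition, then stimulated with an EC20 of TRH (10 nM final). Enhancement of the Gq-mediated intracellular calcium response was scored.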
D1 ag = human D1 receptor agonism. P21728. HEK293 T-REx D1 cells, calcium flux, agonist mode. activation, % at 2 µM. 360,000 tested, 1% active; further: 0% is about no effect
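Inducible HEK293 T-REx D1 cells, force-coupled to calcium signalling, were plated at 4000 cells/well with tetracycline and held overnight at 30 C. After no-wash calcium dye loading, compound-evoked calcium rise over 180 s flagged agonists.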
D1 PAM = human D1 dopamine receptor positive modulation; potentiation, % at 10 µM; AID 504651; P21728; HEK293 TREx D1 cells, calcium flux, dopamine EC20 potentiation; 360,000 tested, 0.036% active; in the data active means potentiation above about 30%; further: 0% is about no effect
TRHR agonist = agonists of human TRH receptor; P34981; TRHR cells, calcium flux fluo-8, FDSS agonist mode; activation, % at 2 µM; 360,000 tested, 0.18% active; AID 493084; further: 0% is about no effect
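TRHR-expressing cells loaded with fluo-8 calcium dye; 23 nL library compound pin-transferred, kinetic FDSS fluorescence (Ex 480/Em 530) recorded about 180 s for agonist-induced calcium release, before a 10 nM TRH EC20 addition for potentiator mode.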
D1 antagonist = human D1 dopamine receptor antagonism | P21728 | HEK293 TREx D1 cells, calcium flux, dopamine EC80; hits give low values | activity change, negative = inhibition, % at 10 µM | 360,000 tested, 3.2% active | AID 504652; in the data active means activity change below about -30%; further: on the % scale 0 is the no-effect control and ±100 the full control effect
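Cells carrying a force-coupled, tetracycline-inducible human D1 receptor report calcium flux. Each well gets a 10 s baseline, compound with 180 s monitoring, then an EC80 dopamine stimulus with a second 180 s kinetic read.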
* hit, by the source's call; . = not tested or not shown. Unless noted, no stated cut-off is given here; in the data, active means activation above about 30%; inactive means the rest.

SMILES	TRHR PAM	D1 ag	D1 PAM	TRHR agonist	D1 antagonist
O=C(CCc1nc2ccccc2[nH]c1=O)OCc1ccc(S(=O)(=O)N2CCOCC2)cc1	36*	1	1	0	-7
CCOc1ccc(C2CC(=O)Nc3nc(SCc4ccccc4C)[nH]c(=O)c32)cc1OC (stereo not drawn)	-2	7	-2	-3	-9
CCCCOc1ccc(C(=O)NCC(=O)N2CC(C)OC(C)C2)cc1 (stereo not drawn)	-1	3	1	0	-2
COc1ccccc1CNC(=O)CS(=O)(=O)Cc1nc(-c2ccccc2C)oc1C	2	0	0	0	5
O=C(NCCOc1ccccc1)c1ccccc1[N+](=O)[O-]	4	1	-2	0	1
Cc1cnc(NC(=O)c2c(-c3ccccc3)noc2C)s1	-1	-1	-6	0	-34*
CC(C)(C)OC(=O)Cc1nnc(CNC(=O)c2ccccc2)s1	-2	2	0	-1	-6
Cn1nc(C(=O)N2CCN(c3ccccc3F)CC2)c2c1-c1ccccc1SC2	-22	4	-3	0	-35*
O=C(NC1CCCCC1)c1sc(=S)n2c1[nH]c(=O)c1ccccc12	-4	29	-6	3	-19
O=C(CCCCCCC(=O)c1ccccc1)c1ccccc1	-10	2	-1	0	-32*
Fc1ccc(-c2nn(-c3ccccc3)cc2CNCc2ccccc2)cc1	1	6	7	1	20
CN1CCN(c2ccc(NC(=O)c3ccc(Oc4ccccc4)cc3)cc2)CC1	0	11	.	-1	-58*
COc1ccc(NC(=O)c2c(NCc3ccc(N(C)C)cc3)sc3c2CCC3)cc1	-6	1	-2	0	2
COc1ccc(C2c3c(-c4ccccc4)n[nH]c3C(=O)N2c2ccc(C(=O)O)cc2)c(OC)c1 (stereo not drawn)	3	-1	-3	1	-35*
O=C(NC(=S)Nc1cccnc1)c1cc2ccccc2o1	0	2	-2	0	-45*
O=C(CCNC(=O)Cn1ccc2ccccc2c1=O)NCCCN1CCN(c2ccc(F)cc2)CC1	18	1	-19	0	-51*
CCN(CC)CCNCC(O)(c1ccc(Cl)cc1)c1ccc(Cl)cc1	-4	32*	-7	5	-28
COc1ccc(C)cc1NC(=O)C(OC(=O)c1cnccn1)c1ccccc1 (stereo not drawn)	5	1	-4	0	7
O=C(Cn1ncc2c(Cl)cccc21)NCc1cccc(F)c1	4	0	-4	-1	-81*
COc1ccc(S(=O)(=O)N2CCC(N3CCN(Cc4ccccc4)C(=O)C3=O)CC2)cc1	0	2	0	0	-12
O=C(Cn1c(=O)n(Cc2ccc(F)cc2)c(=O)c2sc3ccccc3c21)NCc1ccccc1Cl	9	1	2	1	7
COc1ccc(N2CCN(C(C)C(=O)N3CCCC3)CC2)cc1 (stereo not drawn)	-11	0	-2	0	0
CCN(CC(=O)Nc1sc2c(c1C#N)CCC(C)C2)CC(=O)NC1CCS(=O)(=O)C1 (stereo not drawn)	13	9	-13	6	-60*
COc1ccccc1CN1CCCC(N2CCN(c3ccccc3OC)CC2)C1 (stereo not drawn)	-9	6	-8	0	-50*
CCC(=O)N1CCc2cc(Br)cc(S(=O)(=O)CCC(=O)NCc3ccccc3)c21	-2	1	1	0	-5
SMILES	TRHR PAM	D1 ag	D1 PAM	TRHR agonist	D1 antagonist
COc1ccc(CN(C(=O)c2snc(C(N)=O)c2N)C(C(=O)NC2CCCC2)c2ccc(OC)cc2)cc1 (stereo not drawn)	7	9	-5	-1	10
O=C(Cc1ccccc1F)Nc1cccc2cccnc12	6	-1	-1	0	5
CCN(CC)CCNc1nc(C(F)(F)F)nc2c1nnn2Cc1ccccc1	5	10	-1	1	-92*
O=C(CCC(=O)NNC(=O)COc1ccc(Br)cc1)NCc1ccccc1	5	0	-1	0	-34*
Cc1cccc(-n2c(C)cc(/C=C3\NC(=O)NC3=O)c2C)c1	8	0	-8	0	-40*
Cc1cc(C)n(CC(O)COc2ccc(C(C)C)c(C)c2)n1 (stereo not drawn)	34*	5	3	-3	11
NC(=O)COC(=O)c1cccc(S(=O)(=O)N2CCN(c3ccccc3)CC2)c1	2	6	-1	0	-13
Cc1ccc(F)cc1NC(=O)Cn1c(=O)nc(-c2ccccc2F)c2cc(Cl)ccc21	2	0	0	1	20
Cc1c(NC(=O)CSc2nnnn2-c2ccc(F)cc2)c(=O)n(-c2ccccc2)n1C	-2	2	-2	0	-27
COCC(=O)O[C@]1(CCN(C)CCCc2nc3ccccc3[nH]2)CCc2cc(F)ccc2[C@@H]1C(C)C	-4	67*	-10	3	-23
COc1ccc(-c2c(C)nn3c(C(F)(F)F)cc(C)nc23)cc1OC	0	2	1	1	-56*
Cc1cccc(C(=O)NC(=S)NNC(=O)c2cccs2)c1	-10	213*	-5	42*	-18
C=CCNC(=S)/N=c1/ccccn1CC	-7	2	-2	0	0
CCN(CC)c1ccc2nc3c4ccccc4c(=O)cc-3oc2c1	-3	42*	-4	16	-25
Cc1cccc(-c2noc(CNC(=O)c3ccccc3Br)n2)c1	5	10	-3	0	-4
O=C(NC1CCCC1)c1ccc(CS(=O)(=O)Cc2ccccc2F)o1	1	2	-1	0	-42*
COc1cc(CNCCSc2nnnn2C)ccc1OCc1ccccc1C	-5	5	-1	0	-8
CCOC(=O)C1CCCN(C(=O)Cn2c(=O)c3cccn3c3cccnc32)C1 (stereo not drawn)	-1	2	6	1	-1
COc1ccc(CNC(=O)Cc2coc3ccc(C)cc23)cc1	1	6	-3	-1	-35*
CCOC(=O)C(=CNc1cccc(N)n1)C(=O)OCC	1	1	-6	0	-23
CCOC(=O)c1nc(-c2ccccc2)oc1N(C)C	30*	0	-3	0	-11
COc1cccc2cc(-c3nnc(SCC(=O)Nc4ccc(NC(C)=O)cc4)n3C)oc12	-1	1	-2	0	-57*
